Measurements published in the supplement of paper PMC3545927.
The list shows a part of the results. The true hit rate is not given.

Target: furin, P09958
Experiment: furin cleavage Z-score vs untreated control; higher = more cleavage, active = 3.5 or more, inactive = 1 or less, 8 variable residues between constant flanks
In short: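 Abundance of DNA freed from bead-bound 8-mer peptide–cDNA fusions by purified furin was measured as sequencing read counts after PCR adapter tagging. Cutting ran 7.5, 15 or 30 min in 0.01 ml of 50 mM HEPES pH 7.5 with CaCl2 and NaCl at 1:10 enzyme:substrate. The cleavage Z-score expresses these log counts against furin-free reactions after lowess adjustment and median absolute deviation scaling.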

furin, P09958, sequence (P09958 whole entry): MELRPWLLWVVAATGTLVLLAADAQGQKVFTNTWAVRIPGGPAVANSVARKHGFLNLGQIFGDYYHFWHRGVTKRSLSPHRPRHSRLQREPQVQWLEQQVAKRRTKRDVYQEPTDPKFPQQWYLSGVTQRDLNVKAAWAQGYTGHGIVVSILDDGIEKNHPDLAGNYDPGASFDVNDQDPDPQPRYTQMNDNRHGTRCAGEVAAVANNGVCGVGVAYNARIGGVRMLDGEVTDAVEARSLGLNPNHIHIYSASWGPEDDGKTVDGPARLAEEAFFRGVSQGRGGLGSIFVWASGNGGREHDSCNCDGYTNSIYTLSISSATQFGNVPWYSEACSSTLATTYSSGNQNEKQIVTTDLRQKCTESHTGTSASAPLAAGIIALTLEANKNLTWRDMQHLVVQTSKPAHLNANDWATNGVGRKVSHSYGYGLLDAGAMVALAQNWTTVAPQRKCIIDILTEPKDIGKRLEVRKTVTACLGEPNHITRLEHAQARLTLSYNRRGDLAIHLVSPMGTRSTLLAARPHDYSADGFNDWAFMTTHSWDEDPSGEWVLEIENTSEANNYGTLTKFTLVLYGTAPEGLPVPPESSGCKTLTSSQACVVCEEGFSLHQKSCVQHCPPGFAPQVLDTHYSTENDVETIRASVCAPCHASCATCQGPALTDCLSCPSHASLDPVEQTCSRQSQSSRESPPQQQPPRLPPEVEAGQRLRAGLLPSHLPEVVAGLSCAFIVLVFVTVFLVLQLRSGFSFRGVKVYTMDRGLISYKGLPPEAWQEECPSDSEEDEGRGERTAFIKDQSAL

| Sequence | furin cleavage Z-score (7.5 min) | furin cleavage Z-score (15 min) | furin cleavage Z-score (30 min) |
| --- | --- | --- | --- |
| CANEMEECSQAGNASASA [HC1801] | -0.962 (inactive) | 0.682 (inactive) | -0.461 (inactive) |
| CAETVTSTWVAGNASASA [HC2178] | -0.174 (inactive) | 0.0107 (inactive) | 0.00907 (inactive) |
| CAARRRRKRLAGNASASA [FS-9] | 9.78 (active) | 12.2 (active) | 9.85 (active) |
| CAVGGVEHRLAGNASASA [HC477] | 0.551 (inactive) | 1.48 | 0.304 (inactive) |
| CAVQVRGKRLAGNASASA [FS-312] | 6.21 (active) | 7.9 (active) | 7.68 (active) |
| CAQQELRKRLAGNASASA [FS-1390] | 0.809 (inactive) | 0.166 (inactive) | 1.43 |
| CARRRRDSRSAGNASASA [FS-1267] | 9.84 (active) | 9.21 (active) | 7.48 (active) |
| CAVFSRDSRSAGNASASA [FS-103] | 2.25 | 0.692 (inactive) | 2.36 |
| CANKVRAKRSAGNASASA [FS-618] | 10.6 (active) | 10.4 (active) | 8.36 (active) |
| CARRATLKRSAGNASASA [FS-624] | 3.99 (active) | 5.42 (active) | 4.76 (active) |
| CAGQPGLKRSAGNASASA [FS-1203] | -1.59 (inactive) | 1.19 | -2.33 (inactive) |
| CARRRRRKESAGNASASA [FS-2298] | 2.91 | 3.94 (active) | 2.81 |
| CAKGWRLLAPAGNASASA [HC671] | 0.0408 (inactive) | 0.181 (inactive) | -0.469 (inactive) |
| CALPINALSNAGNASASA [HC1381] | 0.137 (inactive) | -0.538 (inactive) | -0.0923 (inactive) |
| CAFWEGVFTGAGNASASA [HC939] | -1.63 (inactive) | 0.063 (inactive) | -1.49 (inactive) |
| CATLTCGFADAGNASASA [HC223] | -1.51 (inactive) | -0.777 (inactive) | -0.721 (inactive) |
| CAEVVTSTIVAGNASASA [HC2224] | 1.34 | 0.923 (inactive) | -0.591 (inactive) |
| CAIEMEECSQAGNASASA [HC1784] | 0.115 (inactive) | -0.919 (inactive) | -0.409 (inactive) |
| CARRRRAKRSAGNASASA [FS-1481] | 10 (active) | 9.95 (active) | 7.99 (active) |
| CAMEECCQHLAGNASASA [HC34] | 0.752 (inactive) | -0.68 (inactive) | 0.844 (inactive) |
| CAERSRVCRCAGNASASA [FS-123] | -0.711 (inactive) | 0.103 (inactive) | 2.18 |
| CAHPVREARAAGNASASA [FS-1211] | 3.66 (active) | 5.02 (active) | 5.4 (active) |
| CAERSRKRRAAGNASASA [FS-417] | 11.5 (active) | 10.5 (active) | 7.42 (active) |
| CAESTRTRRAAGNASASA [FS-1522] | 8.54 (active) | 9.73 (active) | 8.09 (active) |
| CAHYVPESDAAGNASASA [HC1127] | -0.402 (inactive) | -0.697 (inactive) | -1.88 (inactive) |

| Sequence | furin cleavage Z-score (7.5 min) | furin cleavage Z-score (15 min) | furin cleavage Z-score (30 min) |
| --- | --- | --- | --- |
| CAERSREMRAAGNASASA [FS-1120] | 0.288 (inactive) | 0.367 (inactive) | -1.27 (inactive) |
| CAHPNIEEVAAGNASASA [HC840] | 0.6 (inactive) | -0.828 (inactive) | 0.48 (inactive) |
| CAHPSRKRRAAGNASASA [FS-132] | 11.3 (active) | 11.3 (active) | 8.53 (active) |
| CAMNTPGLPVAGNASASA [HC932] | 0.685 (inactive) | 0.0364 (inactive) | -1.85 (inactive) |
| CAEVVTSTWGAGNASASA [HC2256] | 0.945 (inactive) | 1.37 | -1.03 (inactive) |
| CAMQECSQHLAGNASASA [HC1702] | 0.311 (inactive) | 0.512 (inactive) | -0.705 (inactive) |
| CAEEQKLPINAGNASASA [HC1379] | 0.861 (inactive) | -1.11 (inactive) | -0.462 (inactive) |
| CASVPCHRPSAGNASASA [HC2317] | 0.746 (inactive) | 0.823 (inactive) | 0.912 (inactive) |
| CAIPVRAPRSAGNASASA [FS-442] | 5.71 (active) | 3.56 (active) | 4.32 (active) |
| CASRKRAPRSAGNASASA [FS-963] | 10.6 (active) | 8.82 (active) | 9.02 (active) |
| CANATRAPRSAGNASASA [FS-63] | 8.66 (active) | 8.42 (active) | 6.36 (active) |
| CAEFERAPRSAGNASASA [FS-524] | 0.193 (inactive) | 0.266 (inactive) | 0.907 (inactive) |
| CAREFRAHRSAGNASASA [FS-487] | 1.52 | 0.689 (inactive) | 1.39 |
| CATTPCSGLWAGNASASA [HC1905] | 0.96 (inactive) | 1.01 | -0.0137 (inactive) |
| CATSTWVLVGAGNASASA [HC989] | -2.25 (inactive) | -0.362 (inactive) | -1.37 (inactive) |
| CAYSSMPPLEAGNASASA [HC1353] | 0.446 (inactive) | 1.62 | 1.96 |
| CAERVVCCSMAGNASASA [HC2133] | -0.391 (inactive) | 0.896 (inactive) | 0.654 (inactive) |
| CARRRRGFRQAGNASASA [FS-2788] | 2.04 | 3.6 (active) | 4.63 (active) |
| CARQPRPAGVAGNASASA [FS-3041] | -0.899 (inactive) | -0.574 (inactive) | -0.629 (inactive) |
| CAERAPERRDAGNASASA [FS-24] | -2.22 (inactive) | -0.00906 (inactive) | -1.69 (inactive) |
| CARFPRFVNVAGNASASA [FS-2925] | 3.2 | 3.36 | 7.1 (active) |
| CALGARERRDAGNASASA [FS-1226] | 13.9 (active) | 15.5 (active) | 11.8 (active) |
| CARFPRGVSRAGNASASA [FS-3247] | -0.934 (inactive) | -0.454 (inactive) | -0.752 (inactive) |
| CAVGERFRRDAGNASASA [FS-386] | 11.7 (active) | 13 (active) | 8.87 (active) |
